# Source: PubChem (National Center for Advancing Translational Sciences (NCATS))
# Hits are enriched below; roughly 8% of the tested compounds scored in any of these assays.
# RORgamma inh – inhibitors of mouse ROR gamma transcriptional activity; P51450; Drosophila S2 Gal4-RORgamma UAS-luciferase reporter, 20 h; Potency, µM (series often up to 53.6 µM), without a hit: at the highest dose activity change, negative = inhibition, most hits filed as inhibitors; actives 5.4% (n = 310,000); also: potency is read from the fitted curve at half-maximal effect; nearly all actives have a fitted effect of over 60% in size
#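 A Gal4/UAS one-hybrid system in insect cells: metallothionein-promoter Gal4–ROR gamma fusion plus Photinus luciferase reporter. Copper sulfate 700 uM final, 20 hr ambient incubation, luminescent detection after 10 min with reagent.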
# FBPA coupling cs – inhibits coupling enzyme system, counter-screen for aldolase hits | coupling enzyme system counterscreen, AmpLite Red fluorescence | AID 2472 | actives 0.67% (n = 290,000) | activity change, negative = inhibition, % at 58.2 µM, hits read low; in the data active = activity change below about -30%
#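 Final compound at 57.5 uM, incubated 10 min at RT with coupling enzyme reagent (glyceraldehyde-3-phosphate), then 20 min with substrate and AmpLite Red detection. Fluorescence read at 525/598 nm; tests interference with the coupling assay, not aldolase inhibition.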
# ELG1 repair inh – blocks ELG1-dependent DNA repair in HEK293T cells. actives 2.3% (n = 330,000). Potency, µM (highest dose often 46.1 µM), for inactives: at the highest dose activity change, negative = inhibition, actives largely listed as inhibitors. HEK293T ELG1-luciferase reporter, luminescence, 16 h; DNA damage induced by 5-fluorouridine. AID 504467; also: potency is read from the fitted curve at half-maximal effect; nearly all actives have a fitted effect of over 55% in size
#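 Cells (2,000 per well) received 5-fluorouridine plus test compound or DMSO and were incubated 16 hr at 37 °C, 5% CO2. Luciferase activity was read by luminescence 30 min after ONE-Glo addition; signal suppression marked inhibition of damage-induced ELG1 function.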
# VP16 counter – inhibits Gal4-VP16 luciferase reporter, ROR gamma counter-screen. Potency, µM (titrated, usually from 53.6 µM), for the others: at the top dose activity, negative = inhibition, actives largely listed as inhibitors. Drosophila S2 Gal4-VP16 UAS-luciferase, luminescence, 20 h. actives 3.5% (n = 310,000);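 also: Gal4-VP16 expression switched on by copper sulfate through the metallothionein promoter; potency is read from the fitted curve at half-maximal effect; nearly all actives have a fitted effect of over 50% in size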
# TSHR antagonist – blocks TSH signaling through the human TSH receptor; P16473; TSHR-expressing cells, TSH-stimulated cAMP HTRF, 2 h; active compounds read low; activity change, negative = inhibition, % at 11.5 µM; actives 0.2% (n = 330,000); AID 504810;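 active = activity change below a set negative limit, meaning inhibition stronger than a set level, cut at about -70% in these data; inconclusive = activity change between two set negative limits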
# Target sequence (P16473 whole entry, looked up): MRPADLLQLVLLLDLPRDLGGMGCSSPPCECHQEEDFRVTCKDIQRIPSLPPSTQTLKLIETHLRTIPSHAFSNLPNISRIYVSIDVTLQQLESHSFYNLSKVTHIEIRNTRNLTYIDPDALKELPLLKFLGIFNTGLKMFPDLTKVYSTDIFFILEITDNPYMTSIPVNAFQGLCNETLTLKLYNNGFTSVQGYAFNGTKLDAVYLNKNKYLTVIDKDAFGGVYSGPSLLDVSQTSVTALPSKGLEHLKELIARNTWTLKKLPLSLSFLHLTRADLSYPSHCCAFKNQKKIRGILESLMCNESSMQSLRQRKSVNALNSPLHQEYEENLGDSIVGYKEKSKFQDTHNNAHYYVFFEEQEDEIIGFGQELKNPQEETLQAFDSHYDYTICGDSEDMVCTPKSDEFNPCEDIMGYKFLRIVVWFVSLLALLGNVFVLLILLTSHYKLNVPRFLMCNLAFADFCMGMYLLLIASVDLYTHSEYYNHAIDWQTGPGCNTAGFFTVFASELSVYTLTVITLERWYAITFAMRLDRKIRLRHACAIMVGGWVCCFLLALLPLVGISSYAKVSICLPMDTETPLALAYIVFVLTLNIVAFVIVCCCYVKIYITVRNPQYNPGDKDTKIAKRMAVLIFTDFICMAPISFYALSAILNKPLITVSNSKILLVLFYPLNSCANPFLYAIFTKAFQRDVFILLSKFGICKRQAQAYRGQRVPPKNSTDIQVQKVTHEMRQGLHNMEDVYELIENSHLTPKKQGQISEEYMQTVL
#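 Freshly harvested TSHR cells receive pin-tooled compound, then EC80 TSH at 4nM final. After 2 hours at 37 deg C, antibody in lysis buffer and cAMP-d2 are added; 30 minutes at ambient temperature precede the HTRF read.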
# * hit, by the source's call; ? = inconclusive; nt = no result given; [ ] = dose if it differs, or a comment. Unless noted, calls follow the shape of the dose curve; as a rule, active = well fitted curve in the direction sought with a large enough effect; inconclusive = small, poorly fitted or top-dose-only effect, or another doubt; inactive = no such curve, though single readings can be large; an effect the other way counts as inactive or inconclusive. % is scaled to controls: 0 for no effect and ±100 for the full control effect.
SMILES,RORgamma inh,FBPA coupling cs,ELG1 repair inh,VP16 counter,TSHR antagonist
O=C(CCc1ccccc1)NC(=S)Nc1cccc(Br)c1,11µM*,0,16%,?,-2
COc1cc2[nH]c(=O)n(CCCCCC(=O)N3CC=C(c4ccccc4)CC3)c(=O)c2cc1OC,22%,1,8.2µM*,-24%,nt
Cc1cc([N+](=O)[O-])ccc1NC(=S)NC(=O)Cc1ccccc1,22µM*,-5,5%,?,-9
CCC[C@H](CN[C@@H](CNC)[C@H](C)CC)NCCc1cc(C(F)(F)F)cc(C(F)(F)F)c1,?,-1,21µM*,?,-2
Cc1ccc2[nH]c(O)c(N=NC(N)=S)c2c1,20%,0,24%,2%,1
CCOC(=O)c1[nH]c(C)c(C(=O)OCc2ccccc2F)c1C,-12%,-3,?,-9%,7
COc1ccc(/C=N/Nc2nncc3ccccc23)c(OC)c1,4.5µM*,-3,?,22µM*,-6
O=c1cc[nH]c(=S)[nH]1,7%,0,nt,-4%,nt
O=c1[nH]c(Nc2ccc(F)cc2)cc2ccccc12,1%,-34*,?,-2%,8
Cc1cccc(NC(=O)CNC(=O)COc2cccnc2[N+](=O)[O-])c1C,nt,nt,3%,nt,-7
O=C1C=CC(=O)N1CCCCCCN1C(=O)C=CC1=O,3.2µM*,6,23µM*,0.89µM*,-99*
C[C@H](N)C(=O)O,10%,0,nt,12%,nt
O=C(C1=C[C@H](C2CC2)C[C@H](OCc2ccc(CO)cc2)O1)N1CCN(Cc2ccc3c(c2)OCO3)CC1,?,0,6.5µM*,-5%,1
CCOc1nc(Nc2ccccc2F)nc(OCC)n1,24%,-1,-1%,17%,21
CCCCNC(=S)NNC(=O)c1c(Cl)c(C)nn1C,1.4µM*,-4,-5%,-30%,0
CCN1C(=O)/C(=C\c2cccc(OC(=O)c3ccco3)c2)SC1=S,-11%,-38*,26%,5%,nt
Cc1ccc(C)c(SCC(=O)Nc2cc(S(=O)(=O)N3CCOCC3)ccc2C)c1,nt,nt,-2%,nt,-6
COc1ccc(OC)c(CC(NC(C)=O)C(=O)NC2CCN(c3c(Cc4ccccc4)c(C)nc4ncnn34)CC2)c1 (stereo unspecified),3%,0,23µM*,-3%,-3
CC(c1ccccc1F)n1cc(C(=O)NCc2ccncc2)nn1 (stereo unspecified),2.8µM*,0,1%,5%,6
COc1ccc(-n2c(C)c(C)c3c(N)ncnc32)cc1,-12%,0,10µM*,-10%,3
Cc1ccc(CNC(=O)COC(=O)c2cc(C)oc2C)cc1,nt,nt,8%,nt,5
CCOC(=O)c1cnc(-n2nc(C)cc2C)nc1NNc1nc(C)cc(C)n1,4µM*,3,12µM*,?,0
CCOC(=O)C(Cc1ccc(NC(C)=O)cc1)N1C(=O)c2ccccc2C1=O (stereo unspecified),nt,nt,?,nt,-8
CCOc1ccccc1N(C)C(=O)Cn1ncc2c([nH]c3ccc(C)cc32)c1=O,26%,3,?,-6%,11
CCCCn1c(-c2ccoc2C)n[nH]c1=S,3%,1,-11%,-2%,-13
SMILES,RORgamma inh,FBPA coupling cs,ELG1 repair inh,VP16 counter,TSHR antagonist
COc1ccc(C(=O)NCCc2nnc3ccc(SCC(=O)NCCc4ccc(OC)c(OC)c4)nn23)cc1,-16%,-1,-6%,-4%,7
O=C(c1ccncc1)N1N=C(C2CC2)CC1(O)C(F)(F)F (stereo unspecified),11µM*,0,-7%,-17%,-5
CCCCCC(=O)N(O)C1CC(=O)N(c2ccccc2)C1=O (stereo unspecified),16µM*,6,?,7.1µM*,2
CCN(c1ccc(OC)cc1)S(=O)(=O)c1nnc(NC(=O)COc2ccccc2)s1,28%,nt,-3%,-2%,-19
Cc1ccc(S(=O)(=O)N2CCN(C(=O)CSC3CCCC3)CC2)c(C)c1,-22%,-1,21µM*,-2%,9
Cc1cc(C)cc(OCC(=O)OCC(=O)N(CC(C)C)c2c(N)n(Cc3ccccc3)c(=O)[nH]c2=O)c1,nt,nt,12%,nt,9
Cc1nc(-c2ccc(S(=O)(=O)NCc3ccccn3)s2)cs1,10µM*,4,-9%,?,0
COc1ccc2c(c1)c(C(=O)N/N=C/c1cccc(O)c1)c(C)n2C,1%,-4,-20%,-7%,-4
COc1ccc(-c2nc3c(c(=O)[nH]c(=O)n3Cc3ccccc3)n2Cc2ccccc2)cc1,7%,1,8.2µM*,-8%,8
[O-][n+]1cccc2c(Br)cc(Br)c(O)c21,0.56µM*,-30,?,0.71µM*,-7
CN(c1ccc(Cl)cc1)c1cc(=O)n(C)c2ccccc12,-1%,2,?,0%,-17
N#C/C(=N\Nc1cccc([N+](=O)[O-])c1)C(=O)c1ccc(Br)cc1,4.5µM*,12,1.8µM*,5µM*,?
COc1cc(C=O)ccc1OS(=O)(=O)c1ccc(NC(C)=O)cc1,-43%,-6,8%,25µM*,-11
CC(C)OCCCNC(=S)NNC(=O)c1ccc(Cl)c(Cl)c1,14µM*,3,19%,?,-14
O=S(=O)(Nc1cccc(S(=O)(=O)N2CCCCC2)c1)c1ccccc1F,nt,nt,-22%,nt,-21
CC(=O)c1c(C)[nH]c(C(=O)OCc2ccc(F)cc2Cl)c1C,?,-1,9.2µM*,?,-23
CC1(C(=O)NC(=S)N(CCC#N)Cc2cccnc2)CC1(Cl)Cl (stereo unspecified),1.4µM*,3,2%,?,0
Cc1cccc2c1-c1sc(C(=O)Nc3cccc([N+](=O)[O-])c3C)cc1CO2,5%,3,?,?,-31
CN1CCN(C(=O)c2cc3nc(-c4ccc(F)cc4)cc(C(F)(F)F)n3n2)CC1,0%,-1,?,5%,0
Cc1cccc(OCC(=O)Nc2ccc(N3CCN(C(=O)c4ccccc4)CC3)cc2)c1,27%,0,18µM*,-16%,-9
CCOc1ccccc1NC(=S)N1CCN(c2nc(-c3cccc(OC)c3)cs2)CC1,4µM*,0,?,7.9µM*,0
N=c1ccn(Cc2ccc(Cl)cc2Cl)cc1,23%,1,8.2µM*,-24%,15
COc1cccc2sc(Nc3nnc(-c4cccs4)o3)nc12,1.4µM*,3,?,2µM*,-11
COc1cc(NC(=S)NCCC(c2ccccc2)c2ccccc2)c(OC)cc1Cl,5µM*,0,-20%,3.2µM*,-5
CN[C@@H]1[C@H](O[C@@H]2O[C@H](CO)[C@@H](N)[C@H](O)[C@@H]2O)O[C@H]2C[C@@H](N)[C@@H](O[C@H]3[C@@H](O)[C@H](O)[C@H](N)C[C@@H]3N)O[C@H]2[C@H]1O,23%[2.98 µM],-2,nt,-10%[17 µM],nt
c1ccc(-c2nccc(-c3ccco3)n2)nc1,13µM*,-1,?,-26%,2
